High-throughput results as filed in PubChem.
This is a sample that favours compounds with a hit; in the whole collection about 3.3% have one here.
ABHD5 PLIN5 PPI = inhibitors of human ABHD5-perilipin-5 interaction; inhibition, % at 4 µM; Split G. princeps luciferase complementation, luminescence, 4 h; Q00G26+Q8WTS1; 360,000 tested, 0.78% active; AID 602281;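 active = inhibition above the mean inhibition across every tested compound plus 3 SD, cut at about 22% in these data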
NOD2-RIPK2 inh = NOD2-RIPK2 protein interaction inhibition; CHO BLA complementation NOD2-RIPK2, CCF4 ratio; AID 624267; inhibition, % at 4.98 µM; 360,000 tested, 0.38% active; O43353; in the data active = inhibition above about 21%
rCAG binder = r(CAG) repeat RNA binding; TO-PRO-1 dye displacement fluorescence; inhibition, % at 3 µM; 370,000 tested, 1.3% active;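 active = inhibition above the plate cutoff, the mean of all test compounds on that plate plus 3 SD, cut at about 35% in these data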;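 note: higher means more dye released from RNA so lower well fluorescence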
TLR9-MyD88 block = TLR9-MyD88 interaction inhibition; Q9NR96+Q99836; CHO BLA complementation TLR9-MyD88, CCF4 FRET ratio; inhibition, % at 4.98 µM; 340,000 tested, 0.21% active; AID 504734;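 active = inhibition above the mean over all tested compounds plus 3 SD, cut at about 21% in these data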
PRMT1 inh = blocks human protein arginine methyltransferase 1; Q99873; inhibition, % at 2.79 µM; AID 652257; recombinant PRMT1, activity-based probe fluorescence polarization; 370,000 tested, 1.3% active;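 active = inhibition above about 21% made by adding two undisclosed values, limit read from the data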
Target sequence (Q99873 whole entry, looked up): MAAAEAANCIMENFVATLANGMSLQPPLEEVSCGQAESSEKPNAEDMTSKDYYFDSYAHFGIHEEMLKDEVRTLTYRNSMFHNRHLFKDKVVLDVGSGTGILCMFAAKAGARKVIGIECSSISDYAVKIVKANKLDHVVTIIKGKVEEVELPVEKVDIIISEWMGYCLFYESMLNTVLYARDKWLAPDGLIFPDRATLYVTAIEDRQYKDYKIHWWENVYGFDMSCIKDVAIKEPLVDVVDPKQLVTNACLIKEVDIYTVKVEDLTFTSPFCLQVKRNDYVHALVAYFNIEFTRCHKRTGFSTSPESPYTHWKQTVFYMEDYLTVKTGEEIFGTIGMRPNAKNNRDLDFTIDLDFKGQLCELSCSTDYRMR
TLR4-MyD88 BLA = blocks binding of human TLR4 to MyD88; HeLa CL3-4 TLR4/MyD88 BLA complementation, FRET ratio; inhibition, % at 8.4 µM; 200,000 tested, 0.18% active; AID 861; O00206+Q99836; in the data active = inhibition above about 25%
rCAG bind conf = r(CAG) RNA repeat binding, confirmation | shares compounds with rCAG binder | TO-PRO-1 dye displacement fluorescence | inhibition, % at 3 µM | 4,300 tested, 70% active;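 active = inhibition above a per-plate cutoff, the mean inhibition of sample wells plus 3 SD, cut at about 35% in these data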;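 note: loss of TO-PRO-1 fluorescence as compound displaces dye from 1x1 AA loop RNA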
dCAG dye counter = DNA CAG dye complex inhibition counter-screen; shares compounds with rCAG binder; d(CAG) DNA oligo TO-PRO-1 dye displacement, fluorescence; inhibition, % at 3 µM; 4,300 tested, 94% active;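 active = inhibition above its plate's cutoff, the mean test-well inhibition plus 3 SD, cut at about 4.8% in these data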;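 note: hits displace the dye from DNA and so lower well fluorescence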
PRMT1 inh conf = confirmation of human PRMT1 inhibitors. shares compounds with PRMT1 inh. recombinant His-PRMT1, activity-based probe fluorescence polarization. inhibition, % at 2.79 µM. 3,300 tested, 42% active;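 active = mean inhibition across replicates above the hit cutoff derived for the earlier primary screen, cut at about 22% in these data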
Of the large screens only hits and unclear results are named; the others gave an inactive call (follow-up assays come after a bar, where shown).

CN(c1ccccc1)c1nc(N)c(C#N)c(CC#N)c1C#N	none
Cc1csc(NC(=O)CSc2sc3c(O)cc(=O)[nH]c3c2C#N)n1	rCAG binder 75, PRMT1 inh 81 (no result: TLR4-MyD88 BLA) | rCAG bind conf 37 | dCAG dye counter 14 | PRMT1 inh conf inactive
COC(=O)C1=C(O)/C(=C\c2ccc(CNC(=O)C(=O)Nc3ccc(C)c(C)c3)o2)N=C1C	rCAG binder 56, PRMT1 inh 45 | rCAG bind conf inactive | dCAG dye counter 12 | PRMT1 inh conf inactive
COc1ccc(S(=O)(=O)/N=C2/NC(=O)/C(=C\c3ccco3)S2)cc1	rCAG binder 65, PRMT1 inh 30 | rCAG bind conf 44 | dCAG dye counter 12 | PRMT1 inh conf inactive
CCOC(=O)C1=C(C)N=c2s/c(=C/c3ccc(OCC(=O)O)cc3)c(=O)n2C1c1ccc(F)cc1 (stereo not given)	rCAG binder 69, PRMT1 inh 37 (no result: TLR4-MyD88 BLA) | rCAG bind conf 77 | dCAG dye counter 36 | PRMT1 inh conf inactive
COc1ccc(NC(=O)CSc2sc3c(O)cc(=O)[nH]c3c2C#N)c(OC)c1	rCAG binder 63, PRMT1 inh 66 (no result: TLR4-MyD88 BLA) | rCAG bind conf inactive | dCAG dye counter 13 | PRMT1 inh conf inactive
Nc1nc(-c2cccs2)c(CC(=O)O)s1	none
COc1ccc(OC)c(C2Nc3c(Cl)ccc(C(=O)O)c3C3C=CCC32)c1 (stereo not given)	rCAG binder 50, PRMT1 inh 46 | rCAG bind conf inactive | dCAG dye counter 7.1 | PRMT1 inh conf 28
COc1cc(C)nc(NC(=S)N(C)C(=O)c2ccccc2)n1	none (no result: TLR9-MyD88 block, TLR4-MyD88 BLA)
CN1C(=O)/C(=C\c2ccccc2F)Sc2ccc(C(=O)NC3CCN(Cc4ccccc4)CC3)cc21	none (no result: TLR4-MyD88 BLA)
CCOC(=O)c1nc(S(C)(=O)=O)ncc1N1CCOCC1	none
CCN(CC)S(=O)(=O)c1cccc(-c2n[nH]c(=S)n2/N=C/c2ccc(OC(F)F)cc2)c1	rCAG binder 78, PRMT1 inh 51 | rCAG bind conf 64 | dCAG dye counter 22 | PRMT1 inh conf 34
CCOc1ccc(C=Nn2c(-c3cccc(OC(C)C)c3)n[nH]c2=S)cc1	rCAG binder 44, PRMT1 inh 29 (no result: ABHD5 PLIN5 PPI, NOD2-RIPK2 inh, TLR9-MyD88 block, TLR4-MyD88 BLA) | rCAG bind conf 46 | dCAG dye counter 11 | PRMT1 inh conf inactive
CC1=CC(C)(C)NC(=S)N1c1cccc2cc(S(=O)(=O)O)ccc12	rCAG binder 43, PRMT1 inh 39 (no result: TLR4-MyD88 BLA) | rCAG bind conf 87 | dCAG dye counter 58 | PRMT1 inh conf 45
Cc1cc(Br)ccc1NC(=O)CN(C)C(=O)COc1cccc2c1OC(C)(C)C2	none (no result: TLR4-MyD88 BLA)
O=C(O)c1ccc(NNC(=S)Nc2cc(C(F)(F)F)ccc2Cl)cc1	rCAG binder 39, PRMT1 inh 27 (no result: TLR4-MyD88 BLA) | rCAG bind conf inactive | dCAG dye counter 4.7 | PRMT1 inh conf inactive
COc1ccc(C2CC(=O)N3CN(c4ccc(C)c(Cl)c4)CSC3=C2C#N)cc1 (stereo not given)	rCAG binder 38, PRMT1 inh 44 | rCAG bind conf inactive | dCAG dye counter 8.3 | PRMT1 inh conf 59
NNc1nc2sc3c(c2c(=O)[nH]1)CCc1ccccc1-3	rCAG binder 44, PRMT1 inh 61 | rCAG bind conf inactive | dCAG dye counter 8.4 | PRMT1 inh conf inactive
CCCCC[C@@H]1C=C(C(=O)O)[C@H](c2ccc(CC)cc2)N1S(=O)(=O)c1ccc(C)cc1	none (no result: TLR4-MyD88 BLA)
COc1ccccc1NC(=O)c1ccc(NC(=O)COC(=O)CC(NC(=O)c2ccccc2Cl)c2ccccc2)cc1 (stereo not given)	none
CCn1c(SCC(=O)Nc2ccc(F)cc2)nnc1-c1cnccn1	none (no result: TLR4-MyD88 BLA)
O=C(NN1C(=O)/C(=C/C=C/c2ccco2)SC1=S)c1ccccc1O	rCAG binder 94, PRMT1 inh 42 (no result: TLR4-MyD88 BLA) | rCAG bind conf 93 | dCAG dye counter 77 | PRMT1 inh conf 32
Cc1cccc(NC(=S)NC(=O)/C=C/c2ccco2)c1	rCAG binder 37, PRMT1 inh 35 | rCAG bind conf inactive | dCAG dye counter 14 | PRMT1 inh conf inactive
CCn1cc(CN2CCC(n3nccc3NC(=O)C(OC)c3ccccc3)CC2)cn1 (stereo not given)	none (no result: TLR4-MyD88 BLA)
Cc1ccc(-n2c(SCC(=O)NN=Cc3c[nH]c4ccccc34)nnc2-c2ccccc2)cc1	none (no result: ABHD5 PLIN5 PPI, NOD2-RIPK2 inh, TLR9-MyD88 block, TLR4-MyD88 BLA)
CCCCNC(=O)c1ccc2nc(-c3ccco3)c(-c3ccco3)nc2c1	rCAG binder 62, PRMT1 inh 42 | rCAG bind conf inactive | dCAG dye counter 5.8 | PRMT1 inh conf 48
O=C(COC(=O)C1CC(=O)N(Cc2ccccc2)C1)c1ccc(F)cc1 (stereo not given)	none
CN(CCO)c1nc(N)c2c(N)nc3c(c2c1C#N)CC(=O)N3Cc1cccs1	rCAG binder 38, PRMT1 inh 27 | rCAG bind conf inactive | dCAG dye counter 9.2 | PRMT1 inh conf inactive
CN(Cc1ccccc1)C(=O)c1ccc(NC(=O)C2=CSCCO2)cc1	none (no result: TLR4-MyD88 BLA)
CCS(=O)(=O)C1=NN2C(=N)/C(=C\c3ccc(SCc4ccco4)o3)C(=O)N=C2S1	rCAG binder 85, PRMT1 inh 30 | rCAG bind conf 89 | dCAG dye counter 70 | PRMT1 inh conf inactive
N=C1/C(=C\c2ccc(OCc3ccccc3)cc2)C(=O)N=C2SC(N3CCCC3)=NN12	none (no result: ABHD5 PLIN5 PPI, NOD2-RIPK2 inh, rCAG binder, TLR9-MyD88 block, PRMT1 inh)
Cc1ccc2c(nc3s/c(=C\c4ccc(-c5ccccc5C(=O)O)o4)c(=O)n32)c1C	rCAG binder 54, PRMT1 inh 29 (no result: TLR4-MyD88 BLA) | rCAG bind conf 89 | dCAG dye counter 75 | PRMT1 inh conf inactive
Nc1nc2c(ncn2[C@@H]2O[C@H](C(=O)N[C@@H](Cc3ccccc3)C(=O)NCc3ccc4c(c3)OCO4)[C@@H](O)[C@H]2O)c(=O)[nH]1	none (no result: ABHD5 PLIN5 PPI, NOD2-RIPK2 inh, TLR9-MyD88 block, TLR4-MyD88 BLA)
Clc1ccc(OCCCCCN2CCOCC2)cc1	none (no result: TLR4-MyD88 BLA)
COc1ccc(-c2n[nH]c(=S)n2-c2cc(OC)ccc2OC)cc1	none (no result: TLR4-MyD88 BLA)
S=c1[nH]nc(-c2ccco2)n1/N=C/C(Cl)=C/c1ccccc1	rCAG binder 58, PRMT1 inh 26 (no result: TLR4-MyD88 BLA) | rCAG bind conf 52 | dCAG dye counter 18 | PRMT1 inh conf inactive
CCOC(=O)C1=C(C)N=c2s/c(=C\c3ccc(OCC(=O)O)cc3)c(=O)n2C1c1ccc(Cl)cc1 (stereo not given)	rCAG binder 55, PRMT1 inh 30 (no result: TLR4-MyD88 BLA) | rCAG bind conf 73 | dCAG dye counter 36 | PRMT1 inh conf inactive
CCOC(=O)C1=C(C)N=c2s/c(=C/c3ccc(OCC(=O)O)c(OC)c3)c(=O)n2C1c1ccc(Cl)cc1 (stereo not given)	rCAG binder 44, PRMT1 inh 34 (no result: TLR4-MyD88 BLA) | rCAG bind conf 54 | dCAG dye counter 16 | PRMT1 inh conf 22
